# According to PubChem BioAssay AID1460 (National Center for Advancing Translational Sciences (NCATS), 2008):
# Screen size: about 270,000 compounds; about 5,800 (2.1%) were called active. Roughly 16% stayed inconclusive and do not appear here. The full list was thinned out, with actives kept by preference. Some structures have more than one record in an assay (separate samples or runs), and their calls can disagree. Values without a mark were called inactive. The call rests on the fitted dose curve; in most records, active means well fitted inhibition curve with a large enough effect; inconclusive means small, poorly fitted or top-dose-only effect; inactive means flat fitted curve, though single readings scatter.
# Molecular target: Microtubule-associated protein tau (Homo sapiens) (UniProt P10636)
# Sequence (P10636 561-689 P618L limits assumed): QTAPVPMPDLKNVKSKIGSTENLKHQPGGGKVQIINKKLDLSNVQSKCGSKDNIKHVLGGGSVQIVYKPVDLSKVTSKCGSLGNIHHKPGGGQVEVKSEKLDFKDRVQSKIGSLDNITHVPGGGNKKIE
# Test: qHTS for Inhibitors of Tau Fibril Formation, Thioflavin T Binding; further: nearly all actives have a fitted effect of over 55% in size
# Conditions: recombinant tau K18 P301L (four-repeat tau fragment), heparin-induced fibrillization, ThT fluorescence; series mostly up to 57.4 µM; activity, negative = inhibition: at the top concentration
# How it was run: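 In this qHTS, human K18 P301L tau is incubated with compound and heparin for 6 hr at 37 C, and Thioflavin T fluorescence then reports fibril load.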
# On the % scale 0 is the no-effect control and ±100 the full control effect; potency means the concentration at half of the fitted maximal effect.
Compound,Potency,"activity, negative = inhibition"
CC(CCO)Nc1nc2c([nH]1)c(=O)n(C)c(=O)n2C (stereo not drawn),,-1.07%
COc1cccc(CNC(=O)C2CCN(S(=O)(=O)c3ccc4c(ccn4C)c3)CC2)c1,,3.32%
CCOC(=O)c1ccc(-c2ccc(/C=C(\C#N)C(=O)Nc3ccc(OCC)cc3)o2)cc1,1.41 µM (active),
COc1ccc(N2CCN(c3ccc([N+](=O)[O-])nc3)CC2)cc1,1.41 µM (active),
O=C(Oc1ccccc1C(=S)N1CCCCC1)c1cc([N+](=O)[O-])cc([N+](=O)[O-])c1,25.1 µM (active),
CCc1nn(CCCC(=O)NCc2ccc(C)cc2)c(=O)c2cc3occc3n12,,-5.1%
CCN1CCN(c2ccc([N+](=O)[O-])cc2C(=O)c2ccc(Cl)cc2)CC1,,-12.9%
Cc1cc2nn(-c3ccc(Cl)cc3)nc2cc1NC(=O)C(C)C,,4.08%
COc1ccc2[nH]c3c(c2c1)CCN(C(=O)CCC1CCCC1)C3c1ccc(F)cc1 (stereo not drawn),,-10%
CCOc1ccc(/C=N/NC(=O)CSc2ccccn2)cc1O,,-6.19%
Cc1ccc(NS(=O)(=O)c2ccc(C)c(NC(=O)COc3ccc4ccccc4c3)c2)c(C)c1,,-18.9%
O=[N+]([O-])c1cc(Br)c(O)c(/C=N/Nc2nc3ccccc3s2)c1,4.47 µM (active),
COc1ccccc1N1CCN(C2C(=O)c3ccccc3N2C(C)=O)CC1 (stereo not drawn),,-2.56%
CCCOc1cccc(C(=O)Nc2cccc(NC(=O)c3ccc(C(C)(C)C)cc3)c2)c1,,-1.73%
Cc1c(NC(=O)Nc2ccccc2)cccc1[N+](=O)[O-],,-10.4%
CCc1ccc2nc3sc(C(=O)Nc4nnc(CC)s4)c(N)c3cc2c1,3.98 µM (active),
COc1cc(C2C(C(=O)OCCC#N)=C(C)NC3=C2S(=O)(=O)c2ccccc23)cc(OC)c1OC (stereo not drawn),,1.33%
CCOC(=O)c1c(-c2cccc(C)c2)csc1NC(=O)c1c(-c2ccccc2)noc1C,,4.1%
COc1cccc(CC(=O)Nc2ccc(-c3csc(C)n3)cc2)c1,,-4.12%
COC(=O)CCCC1=CC2=CC(=O)C(C)(OC(=O)c3cccs3)C(=O)C2=CN1c1ccc(CO)cc1 (stereo not drawn),,-2.21% [at 11.5 µM]
Cc1cccc(N=C2NC(=O)/C(=C/c3cn(C)c4ccccc34)S2)c1,11.2 µM (active),
Cc1ccc(C)c(S(=O)(=O)n2nc(C)c(S(=O)(=O)N3CCC(C)CC3)c2C)c1,,1.74%
C/C(=C\c1ccccc1)C1NC(=O)c2c(sc3c2CCCC3)N1 (stereo not drawn),3.55 µM (active),
CCC(C)NC(=O)C1c2ccccc2Oc2ccccc21 (stereo not drawn),,-1.94%
C#CCOc1ccc(C2CC(=O)Nc3c2c(C)nn3-c2nc(C)cc(C)n2)cc1 (stereo not drawn),,-6.86%
CC(=O)N1CCCc2cc(S(=O)(=O)N3CCC(C(=O)NCc4ccc(C)cc4)CC3)ccc21,,-0.974%

Compound,Potency,"activity, negative = inhibition"
COc1cccc(C(=O)Nc2nnc(S(=O)(=O)N3CCOCC3)s2)c1,3.16 µM (active),
O=C(NCc1ccccc1Cl)c1cccn1-c1nnc(N2CCCCC2)s1,,-3.55%
CCc1ccc(CNC(=O)c2ccc(CS(=O)c3ccc(Br)cc3)o2)cc1 (stereo not drawn),,-5.94%
Cc1cccc(C2C3=C(CCCC3=O)N=C3c4ccccc4C(=O)C32)c1 (stereo not drawn),14.1 µM (active),
COc1ccc(C/C(C)=N/NC(=O)c2cc(C)oc2C)cc1,,-14.5%
COc1ccc2nc(Nc3nc4cc5c(cc4s3)OCCO5)sc2c1,3.55 µM (active),
CC(C)(C)c1nnc(NC(=O)C2c3ccccc3Oc3ccccc32)s1,22.4 µM (active),
O=C(NCc1ccccc1Cl)C1CCN(c2ncnc3c2nc2n3CCCCC2)CC1,,-13.8%
CCc1ccc(NC(=O)CN2C(=O)CCSc3ccc(S(=O)(=O)N4CCCC4)cc32)cc1,,8.06%
CCOC(=O)c1c(NC(=O)/C(C#N)=C/c2ccccc2)sc2c1CCC2,,-11.2%
CN(Cc1ccccc1)c1ccc(-c2nc(-c3ccccc3)no2)cc1[N+](=O)[O-],,-1.66%
Nc1nnnn1CC(=O)N/N=C/c1ccc(-c2cccc(Cl)c2)o1,,3.14%
COC(=O)CCCC1=CC2=CC(=O)C(C)(OC(=O)c3cccs3)C(=O)C2=CN1CC(C)C (stereo not drawn),,-12.7% [at 11.5 µM]
O=C1CSC(=S)N1/N=C/c1ccc(O)c([N+](=O)[O-])c1,6.31 µM (active),
CCN(CC)C(=O)C(=O)Nc1cccc(Br)c1,,-2.21%
CCN1C(=O)/C(=C2\SC(N3CCCCC3)=NC2=O)c2ccccc21,11.2 µM (active),
O=[N+]([O-])c1ccc(N2CCN(c3ccc(O)cc3)CC2)c(Cl)c1,6.31 µM (active),
CCc1ccc(NC(=O)CSc2nc3c([nH]c4ccccc43)c(=O)n2-c2cccc(OC)c2)cc1,,13.6%
CCOC(=O)C1=C(c2ccc(OC)cc2)C(=O)c2ccccc2C1=O,14.1 µM (active),
O=C(NC1CC(=O)N(c2ccc(F)cc2)C1)c1ccc(S(=O)(=O)N2CCCC2)cc1 (stereo not drawn),,1.5%
COc1ccc(NC(=O)CCCc2nnc3n(CCC(C)C)c(=O)c4sccc4n23)c(OC)c1,,-4.84%
CCOc1ccc(C(=O)/C=C/c2cn(CC(O)CN3CCCCCC3)c3ccccc23)cc1 (stereo not drawn),12.6 µM (active),
N#C/C(=C\c1ccccc1C(F)(F)F)C(=O)Nc1ccccc1F,,-2.13%
COc1ccc(-n2c(=O)c3sc4ccccc4c3n(CC(=O)Nc3cccc(C)c3)c2=O)cc1,,-3.04%
O=C(NC(=S)Nc1ccc(S(=O)(=O)Nc2ncccn2)cc1)c1cccc(Br)c1,,1.91%
CCSc1ncnc2c(C#N)c3n(c12)CCCCC3,,-2.45%

Compound,Potency,"activity, negative = inhibition"
Cc1cc(Nc2ccccc2)nc(N)n1,,0.943%
COc1ccccc1CNC(=O)c1ccccc1NC(=O)c1nsc2ccccc12,,3.65%
COc1cc(CNC(=O)c2cc3n(n2)CCCN(Cc2cccc(F)c2)C3=O)cc(OC)c1OC,,-16.7%
COC(=O)c1ccc(NC(=O)c2cc(Cl)ccc2OC)cc1,,-2.76%
CSc1ccccc1NC(=O)CN(C)CC(=O)Nc1ccc(Cl)cc1[N+](=O)[O-],,-20.7%
Cc1csc2nc(COC(=O)c3ccc(NC(=O)COc4ccccc4F)cc3)cc(=O)n12,,-5.4%
CCC(C)Cn1c(O)cc2nn(-c3nc4ccccc4s3)c(=O)c-2c1C (stereo not drawn),31.6 µM (active),
CCOc1ccc(NC(=O)c2c(NCc3cccc(OC)c3OC)sc3c2CCC3)cc1,,-8.9%
Cc1cccc(-n2ccnc2SCC(=O)Nc2cccc3ccccc23)c1C,,-14.8%
Cc1cccc(S(=O)(=O)c2cn(Cc3ccccc3)c3cc(N4CCOCC4)c(F)cc3c2=O)c1,,-7.93%
Oc1ccc(/C=N/NC2=NCCCCC2)c(O)c1,,-11.4%
OCCC#Cc1ccc(CN2CCN(Cc3ccsc3)C(CCO)C2)cc1 (stereo not drawn),11.2 µM (active),
CN1/C(=c2/s/c(=C3/C(=O)N(c4ccccc4)NC3=Nc3ccccc3)n(C)c2=O)C(C)(C)c2ccccc21,7.94 µM (active),
O=C(N/N=C\c1ccc(Br)cc1)c1ccc(Cn2cccn2)o1,,4.04%
COc1ccc(/C=C/NC(=O)Cc2ccc(OC)c(OC)c2)cc1,,-4.15% [at 11.5 µM]
O=C(CSc1nc(=O)[nH]c2c1CCCC2)Nc1cc(C(F)(F)F)ccc1Cl,,1.77%
Cc1ccc2c(c1)N(CC(=O)NCCCN1CCCCC1)C(=O)c1cccnc1O2,,5.5%
Cc1ccc(CNC(=O)Cn2c(=O)ccc3cc(S(=O)(=O)N4CCCC4)ccc32)cc1,,3.36%
Cc1ccc2nc(COc3cccc(NC(=O)c4cccc(Cl)c4)c3)cc(=O)n2c1,,-0.872%
CC1=C(C(=O)Nc2ccccc2)C(c2ccco2)C(C#N)=C(SCC(N)=O)N1 (stereo not drawn),,-17.1%
COC(=O)CCCC1=CC2=CC(=O)C(C)(OC(=O)c3cccs3)C(=O)C2=CN1c1cccc(C#N)c1 (stereo not drawn),31.6 µM (active),-5.58% [at 11.5 µM]
COc1ccc(CCNC(=O)c2cc3cccc4c3n2CC(C)S4)c(OC)c1OC (stereo not drawn),,-16.6%
Cc1oc2ncn(CC(C)C)c(=O)c2c1C(=O)N1CCN(c2ccccc2F)CC1,,1.01%
COCCCNC(=O)c1ccc(NC(=O)c2nsc3ccccc23)cc1,,-4.75%
COC(=O)c1scc(-c2ccc(C)cc2)c1S(=O)(=O)Nc1cc(Cl)c(OC)cc1OC,,-2.57%
Cc1cccc(N2CCN(S(=O)(=O)c3ccc4[nH]c5c(c4c3)CCCCC5)CC2)c1C,,9.87%

Compound,Potency,"activity, negative = inhibition"
O=C(Nc1nnc(SCc2ccccc2)s1)c1ccco1,,-8.61%
O=C(Nc1ccccc1F)C(c1ccccc1)N1Cc2ccccc2C1=O (stereo not drawn),,-3.81%
Cc1ccc(CNS(=O)(=O)c2ccc(-c3cc(C(F)(F)F)on3)s2)cc1,,13.6%
CCCCNC(=O)C(=O)c1ccccc1NC(C)=O,,0.0865%
Cc1ccc(C)c(N2C(=O)N(Cc3c(F)cccc3Cl)c3ccccc3S2(=O)=O)c1,,1.5%
CC(=O)c1ccc(NC(=O)CSc2c(C(C)C)cnc3c2c(=O)n(C)c(=O)n3C)cc1,,-3.43%
COc1ccc(OCc2ccc(-c3nc(C#N)c(N4CCN(c5ccccc5)CC4)o3)o2)cc1,,-13%
Cc1cc(C)c2nc(NC(=O)c3ccc4c(c3)OCO4)sc2c1,,-7.3%
CCn1cc(C(=O)NCc2ccc(C)cc2)c(=O)c2cc(S(=O)(=O)N3CCc4ccccc4C3)ccc21,,8.86%
Nc1ccccc1Sc1ccc(C(F)(F)F)cc1[N+](=O)[O-],,-12.6%
Brc1ccc(CSc2ccc(-c3ccco3)nn2)cc1,,-16.9%
Cn1c(=O)n(Cc2c(F)cccc2Cl)c(=O)c2c1nc1n2CCN1c1ccc(F)cc1,,-8.2%
CCOCCCNC(=O)c1cc2c(=O)n3ccccc3nc2s1,,-11.4%
Cc1[nH][nH]c(=O)c1C(c1ccc2c(c1)OCO2)c1c(C)[nH][nH]c1=O,,-9.72%
CCCn1c2ccccc2c2cnn(CC(=O)NCCCN3CCCCC3CC)c(=O)c21 (stereo not drawn),,-11.7%
CCOC(=O)/C(=N\Nc1ccccc1[N+](=O)[O-])c1csc(Nc2ccccc2)n1,5.01 µM (active),
CCOC(=O)CCCNC(=O)COC(=O)/C=C/c1ccc2c(c1)OCO2,,4.19%
Cc1cccc(C2CC(=O)Oc3c2c(=O)n(C)c2ccccc32)c1 (stereo not drawn),,-0.0642%
CCOC(=O)c1ccc(CN(Cc2ccccc2)S(=O)(=O)c2ccc(Cl)cc2)cc1,,2.81%
Cc1cc(/C=N/NC(=O)c2cccnc2)c(C)n1CC(C)C,,-11.4%
COc1ccccc1C1=Nc2cccc3cccc(c23)N1,11.2 µM (active),
CCCNC(=O)c1ccc(Cn2c(SCC(N)=O)nc3ccccc3c2=O)cc1,,6.62%
Cc1coc2c(O)cc3c(c12)OC1(N2CCCCC2)C(=O)NCCCC31 (stereo not drawn),15.8 µM (active),
C#CCN1C(=O)C(O)(CC(=O)c2cc(OC)ccc2OC)c2ccccc21 (stereo not drawn),,0.707%
